Values joined by “and” are separate entries in the source; they are usually repeats but may differ in a detail not shown here. Identical values can stand only once. The source holds several records for some structures; these can differ, active in one and inactive in another. Active and inactive are the calls of the source. How the source made its calls: active means hit-call score of the fitted dose curve at least 0.9, where 1 is the maximum; inactive means score below 0.9.

One may read the AC50 as the midpoint of the concentration-response curve, whichever way the signal moves.

Conditions in all cases: mRNA level, 48 h; actives raise or lower the signal
Read-out in test [1]: Interleukin 6 Receptor (IL6R), IL6R (gene 3570)
Description: LTEA_HepaRG_IL6R: Life Technologies and Expression Analysis (LTEA) Assay for Interleukin 6 Receptor (IL6R) using HepaRG (AID 2283510).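 On AC50: differentiated human HepaRG liver cells in serum-free induction medium; TaqMan qRT-PCR signal normalized to ACTB GAPDH and POLR2A housekeeping genes.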 The gist of the method: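 Concentration-response in human liver HepaRG cells: eight concentrations from 100 uM downward by half-logs, 48 h exposure, 0.5% DMSO vehicle. IL6R mRNA change measured by qRT-PCR and fitted in both directions relative to vehicle.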

Read-out in test [2]: Potassium channel subfamily K member 1 (KCNK1), KCNK1 (gene 3775)
The test can be described thus: LTEA_HepaRG_KCNK1: Life Technologies and Expression Analysis (LTEA) Assay for Potassium channel subfamily K member 1 (KCNK1) using HepaRG (AID 2283511). The gist of the method:
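Gain or loss of KCNK1 mRNA is the read-out, quantified by qRT-PCR against three housekeeping genes after 48 h chemical treatment of human HepaRG liver cells. Concentrations ran from 100 uM downward in half-log steps, vehicle 0.5% DMSO.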

Read-out in test [3]: Keratin 19 (KRT19), KRT19 (gene 3880)
The test can be described thus: LTEA_HepaRG_KRT19: Life Technologies and Expression Analysis (LTEA) Assay for Keratin 19 (KRT19) using HepaRG (AID 2283512). The gist of the method: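 Readout is qRT-PCR of KRT19 mRNA, normalized to ACTB, GAPDH and POLR2A, from HepaRG cells treated 48 h with eight-point half-log dilutions topping at 100 uM. Activity in either direction is scored relative to 0.5% DMSO vehicle.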

Read-out in test [4]: Lipase C (LIPC), LIPC (gene 3990)
The test can be described thus: LTEA_HepaRG_LIPC: Life Technologies and Expression Analysis (LTEA) Assay for Lipase C (LIPC) using HepaRG (AID 2283514). The gist of the method:
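Read-out is LIPC transcript level by TaqMan qRT-PCR, normalized to three housekeeping genes, after 48 h chemical treatment of human HepaRG liver cells. Curves span eight concentrations topping at 100 uM; activity in either direction scored relative to 0.5% DMSO.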

Read-out in test [5]: Lipoprotein lipase (LPL), LPL (gene 4023)
Description: LTEA_HepaRG_LPL: Life Technologies and Expression Analysis (LTEA) Assay for Lipoprotein lipase (LPL) using HepaRG (AID 2283515). The gist of the method: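 Read-out is LPL transcript level by qRT-PCR, normalized to three housekeeping genes and fitted bidirectionally against the DMSO control. Human HepaRG cells received chemicals for 48 h at up to 100 uM.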

Read-out in test [6]: MicroRNA 122 (MIR122), gene 406906
The test can be described thus: LTEA_HepaRG_MIR122: Life Technologies and Expression Analysis (LTEA) Assay for MicroRNA 122 (MIR122) using HepaRG (AID 2283516). Further: the transcript read is the microRNA miR-122. The gist of the method:
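HepaRG, 48 h exposure, 8-pt half-log from 100 uM, 0.5% DMSO; TaqMan qRT-PCR; bidirectional fit vs DMSO.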

Read-out in test [7]: matrix metalloproteinase-10 (MMP10), MMP10 (gene 4319)
The test can be described thus: LTEA_HepaRG_MMP10: Life Technologies and Expression Analysis (LTEA) Assay for matrix metalloproteinase-10 (MMP10) using HepaRG (AID 2283517). The gist of the method: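 Gain or loss of MMP10 mRNA is fitted relative to the 0.5% DMSO vehicle. The human hepatic line HepaRG receives a 48-hour serum-free exposure, in duplicate, with a maximum concentration of 100 uM.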

Read-out in test [8]: MYC, MYC (gene 4609)
Description: LTEA_HepaRG_MYC: Life Technologies and Expression Analysis (LTEA) Assay for MYC using HepaRG (AID 2283518). The gist of the method: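 Expression changes were scored by TaqMan qRT-PCR with ACTB, GAPDH and POLR2A normalization. Cultures in serum-free induction medium received duplicate 8-point concentration series, highest 100 uM, for 48 h; DMSO (0.5%) served as baseline.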

Read-out in test [9]: matrix metalloproteinase-3 (MMP3), MMP3 (gene 4314)
The test can be described thus: LTEA_HepaRG_MMP3: Life Technologies and Expression Analysis (LTEA) Assay for matrix metalloproteinase-3 (MMP3) using HepaRG (AID 2283519). The gist of the method:
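HepaRG, human; 48 h dosing, 8 conc. (max 100 uM, half-log), duplicate, 0.5% DMSO. Readout: MMP3 transcript by Fluidigm TaqMan qRT-PCR, ACTB/GAPDH/POLR2A-normalised. Gain or loss fitted vs DMSO.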

Read-out in test [10]: Nuclear factor NF-kappa-B p105 subunit (Homo sapiens) (UniProt P19838)
The test can be described thus: LTEA_HepaRG_NFKB1: Life Technologies and Expression Analysis (LTEA) Assay for Nuclear Factor Kappa B Subunit 1 (NFKB1) using HepaRG (AID 2283521).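 Further: differentiated human HepaRG liver cells in serum-free induction medium.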 The gist of the method:
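NFKB1 transcript was measured by TaqMan qRT-PCR on Fluidigm arrays, normalised to three housekeeping genes and fitted in both directions against 0.5% DMSO. HepaRG cells were dosed in duplicate for 48 h in serum-free induction medium, eight half-log steps from 100 uM.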

Read-out in test [11]: Protein phosphatase 2A (PPP2R4), PTPA (gene 5524)
The test can be described thus: LTEA_HepaRG_PPP2R4: Life Technologies and Expression Analysis (LTEA) Assay for Protein phosphatase 2A (PPP2R4) using HepaRG (AID 2283522). The gist of the method:
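Gene-expression endpoint in HepaRG hepatic cells: 48 h treatment across eight half-log concentrations up to 100 uM in 0.5% DMSO. PPP2R4 mRNA by qRT-PCR, normalized to three endogenous control genes.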

Read-out in test [12]: Phosphatase and tensin (PTEN), PTEN (gene 5728)
Description: LTEA_HepaRG_PTEN: Life Technologies and Expression Analysis (LTEA) Assay for Phosphatase and tensin (PTEN) using HepaRG (AID 2283523). The gist of the method: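 Read-out is PTEN transcript level by multiplexed TaqMan qRT-PCR after 48 h chemical treatment of human HepaRG cultures in serum-free induction medium. Concentrations spanned 100 uM downward in half-log steps, 0.5% DMSO throughout; activity fitted in both directions against vehicle.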

Read-out in test [13]: solute carrier (SLC22A1), SLC22A1 (gene 6580)
The test can be described thus: LTEA_HepaRG_SLC22A1: Life Technologies and Expression Analysis (LTEA) Assay for solute carrier (SLC22A1) using HepaRG (AID 2283524).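 On AC50: differentiated human HepaRG liver cells in serum-free induction medium.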 The gist of the method:
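HepaRG (human liver line), 48 h dosing in serum-free induction medium; 8 conc., half-log down from 100 uM, 0.5% DMSO vehicle, duplicates. Endpoint: SLC22A1 mRNA, qRT-PCR, housekeeping-normalized; gain/loss fit vs DMSO.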

Read-out in test [14]: NAD(P)H dehydrogenase [quinone] 1 (NQO1), NQO1 (gene 1728)
Description: LTEA_HepaRG_NQO1: Life Technologies and Expression Analysis (LTEA) Assay for NAD(P)H dehydrogenase [quinone] 1 (NQO1) using HepaRG (AID 2283526). The gist of the method:
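Human HepaRG hepatic cells received chemicals for 48 h in serum-free induction medium with 0.5% DMSO, up to 100 uM. Expression was assessed by TaqMan qRT-PCR against housekeeping controls and fitted bidirectionally against DMSO.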

Read-out in test [15]: Nuclear factor erythroid 2-related factor 2 (Homo sapiens) (UniProt Q16236)
Description: LTEA_HepaRG_NFE2L2: Life Technologies and Expression Analysis (LTEA) Assay for Nuclear factor erythroid 2-related factor 2 (NFE2L2) Transcription Factor using HepaRG (AID 2283527). The gist of the method: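 Transcript level of NFE2L2 is the read-out, measured by microfluidic TaqMan qRT-PCR and normalized to three housekeeping genes. Human HepaRG cultures received test chemical for 48 h at up to 100 uM in half-log steps. Gain or loss of signal is fitted relative to 0.5% DMSO.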

Read-out in test [16]: succinate dehydrogenase complex iron sulfur subunit B (SDHB), SDHB (gene 6390)
The test can be described thus: LTEA_HepaRG_SDHB: Life Technologies and Expression Analysis (LTEA) Assay for succinate dehydrogenase complex iron sulfur subunit B (SDHB) using HepaRG (AID 2283528). The gist of the method: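 SDHB transcript level read by TaqMan qRT-PCR, housekeeping-normalised (ACTB, GAPDH, POLR2A), after 48 h chemical treatment of plated HepaRG cells; eight concentrations top 100 uM, half-log steps, 0.5% DMSO, duplicates; fitted both directions against DMSO.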

Read-out in test [17]: Signal transducer and activator of transcription 3 (Homo sapiens) (UniProt P40763)
The test can be described thus: LTEA_HepaRG_STAT3: Life Technologies and Expression Analysis (LTEA) Assay for Signal transducer and activator of transcription (STAT3) using HepaRG (AID 2283529). The gist of the method: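 Read-out is STAT3 mRNA level by qRT-PCR, normalized to three housekeeping genes, in human HepaRG liver cells treated for 48 h. Concentrations ran from 100 uM downward in half-log steps; curves were fitted for gain or loss relative to 0.5% DMSO.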

Read-out in test [18]: Pyruvate Dehydrogenase Kinase 4 (PDK4), PDK4 (gene 5166)
The test can be described thus: LTEA_HepaRG_PDK4: Life Technologies and Expression Analysis (LTEA) Assay for Pyruvate Dehydrogenase Kinase 4 (PDK4) using HepaRG (AID 2283525). The gist of the method: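 In this multiplexed human HepaRG expression assay, cells are treated 48 h with test chemicals across an eight-point range starting at 100 uM. PDK4 mRNA changes, normalized to ACTB/GAPDH/POLR2A, are fitted in both directions relative to vehicle.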

Read-out in test [19]: Paternally Expressed 10 (PEG10), PEG10 (gene 23089)
The test can be described thus: LTEA_HepaRG_PEG10: Life Technologies and Expression Analysis (LTEA) Assay for Paternally Expressed 10 (PEG10) using HepaRG (AID 2283520).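 On AC50: PEG10 transcript by qRT-PCR normalised to ACTB GAPDH and POLR2A.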 The gist of the method:
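Chemicals tested on HepaRG cells for 48 h, highest concentration 100 uM. PEG10 expression assessed by qRT-PCR relative to DMSO control.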

Read-out in test [20]: JUN Transcription Factor, JUN (gene 3725)
Description: LTEA_HepaRG_JUN: Life Technologies and Expression Analysis (LTEA) Assay for JUN Transcription Factor using HepaRG (AID 2283513). The gist of the method:
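Human HepaRG liver cells receive test chemicals in 0.5% DMSO for 48 h across an eight-point range topping at 100 uM. Expression changes in JUN are scored in both directions against the DMSO vehicle.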

Sequence of Nuclear factor NF-kappa-B p105 subunit (Homo sapiens) (P19838 whole entry, looked up): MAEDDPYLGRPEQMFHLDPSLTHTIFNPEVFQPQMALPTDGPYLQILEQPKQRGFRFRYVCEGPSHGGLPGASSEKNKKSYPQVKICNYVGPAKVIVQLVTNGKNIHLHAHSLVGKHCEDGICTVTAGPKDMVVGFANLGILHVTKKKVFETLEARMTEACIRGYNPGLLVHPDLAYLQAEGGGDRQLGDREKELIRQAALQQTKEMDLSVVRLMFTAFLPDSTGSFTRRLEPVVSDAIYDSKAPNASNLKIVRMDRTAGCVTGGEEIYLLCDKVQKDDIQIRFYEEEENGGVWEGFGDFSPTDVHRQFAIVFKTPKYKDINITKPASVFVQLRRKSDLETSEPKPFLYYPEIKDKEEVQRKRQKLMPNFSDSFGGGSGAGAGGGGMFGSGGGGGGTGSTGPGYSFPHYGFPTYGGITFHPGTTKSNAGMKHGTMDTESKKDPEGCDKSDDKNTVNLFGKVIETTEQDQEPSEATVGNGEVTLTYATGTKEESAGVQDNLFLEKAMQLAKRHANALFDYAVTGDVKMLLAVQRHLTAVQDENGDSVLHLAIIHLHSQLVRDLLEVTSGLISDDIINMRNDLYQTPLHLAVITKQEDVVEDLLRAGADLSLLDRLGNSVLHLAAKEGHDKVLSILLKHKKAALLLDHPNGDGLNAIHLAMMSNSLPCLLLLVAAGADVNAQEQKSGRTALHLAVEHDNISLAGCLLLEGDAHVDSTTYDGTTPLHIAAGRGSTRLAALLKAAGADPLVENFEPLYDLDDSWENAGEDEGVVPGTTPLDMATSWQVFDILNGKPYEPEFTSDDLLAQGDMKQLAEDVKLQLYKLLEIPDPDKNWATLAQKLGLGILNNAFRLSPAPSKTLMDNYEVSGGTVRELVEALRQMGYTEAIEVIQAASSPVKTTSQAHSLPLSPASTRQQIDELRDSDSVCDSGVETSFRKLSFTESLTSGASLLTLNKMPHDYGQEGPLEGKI
Sequence of Nuclear factor erythroid 2-related factor 2 (Homo sapiens) (Q16236 whole entry, looked up): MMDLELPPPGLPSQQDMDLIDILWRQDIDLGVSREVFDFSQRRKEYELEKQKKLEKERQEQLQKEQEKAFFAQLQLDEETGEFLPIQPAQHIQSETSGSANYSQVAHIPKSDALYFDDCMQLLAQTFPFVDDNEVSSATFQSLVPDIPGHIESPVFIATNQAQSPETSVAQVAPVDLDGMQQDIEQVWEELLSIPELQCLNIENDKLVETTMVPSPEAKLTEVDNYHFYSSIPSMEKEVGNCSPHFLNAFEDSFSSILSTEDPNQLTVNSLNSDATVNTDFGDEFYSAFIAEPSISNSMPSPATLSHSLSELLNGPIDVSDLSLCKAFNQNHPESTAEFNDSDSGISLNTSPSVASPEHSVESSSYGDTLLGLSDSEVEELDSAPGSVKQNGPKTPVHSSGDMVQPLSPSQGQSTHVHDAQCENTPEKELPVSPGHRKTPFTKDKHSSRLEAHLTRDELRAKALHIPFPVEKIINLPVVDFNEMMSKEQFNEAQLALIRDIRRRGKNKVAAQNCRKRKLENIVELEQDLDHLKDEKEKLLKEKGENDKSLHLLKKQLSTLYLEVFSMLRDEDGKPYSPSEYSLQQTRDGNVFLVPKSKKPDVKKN
Sequence of Signal transducer and activator of transcription 3 (Homo sapiens) (P40763 whole entry, looked up): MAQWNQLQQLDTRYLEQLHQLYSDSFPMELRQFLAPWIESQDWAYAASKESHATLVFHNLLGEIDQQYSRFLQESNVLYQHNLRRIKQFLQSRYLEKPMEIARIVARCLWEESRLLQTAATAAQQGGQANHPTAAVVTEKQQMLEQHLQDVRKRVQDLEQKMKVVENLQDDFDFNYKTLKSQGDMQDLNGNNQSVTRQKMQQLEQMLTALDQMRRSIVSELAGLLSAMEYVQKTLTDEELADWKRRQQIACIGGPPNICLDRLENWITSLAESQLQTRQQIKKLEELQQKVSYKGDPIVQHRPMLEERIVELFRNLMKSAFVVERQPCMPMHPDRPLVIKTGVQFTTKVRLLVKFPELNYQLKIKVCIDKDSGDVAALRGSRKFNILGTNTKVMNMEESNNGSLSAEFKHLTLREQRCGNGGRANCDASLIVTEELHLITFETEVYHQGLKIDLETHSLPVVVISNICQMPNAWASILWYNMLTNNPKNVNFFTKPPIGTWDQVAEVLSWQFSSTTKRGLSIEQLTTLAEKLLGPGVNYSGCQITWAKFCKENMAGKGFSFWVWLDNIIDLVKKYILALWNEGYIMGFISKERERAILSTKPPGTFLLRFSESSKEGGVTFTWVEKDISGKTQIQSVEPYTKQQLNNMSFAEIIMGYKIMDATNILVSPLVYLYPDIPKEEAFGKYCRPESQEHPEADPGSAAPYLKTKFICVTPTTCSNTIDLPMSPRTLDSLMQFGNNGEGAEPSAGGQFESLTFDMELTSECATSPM

For the compound `CC(C)(C)C(O)C(Oc1ccc(Cl)cc1)n1cncn1` (stereo unspecified), the results for the AC50 in [1], in test [9] and in test [15] were 50 µM (active), 50 µM (active) and 9.92 µM (active), respectively. The outcome in [1], in test [2], in test [3], in test [4], in test [5] and in [6] was inactive. Also, the compound was called inactive in test [7], in test [8], in [9], in [10], in test [11] and in [12]. Further, the compound was called inactive in test [13], in test [14], in test [15], in test [16] and in test [17].

On to `O=[N+]([O-])c1c(Cl)c(Cl)c(Cl)c(Cl)c1Cl`, for which the compound was classed as inactive in [1], in test [2], in test [4], in test [5], in test [6] and in test [7]. Also, the result in test [8], in test [10], in test [11], in [12], in test [13] and in test [18] was inactive. Also, the call in [14], in [15], in [16] and in test [17] was inactive. Further, the values for the AC50 in [3] and in [9] were 38.6 µM (active) and 50 µM (active), respectively.

On to `Oc1cc(Cl)ccc1Oc1ccc(Cl)cc1Cl`, for which the AC50 in test [1] is 51 µM (active); in [3] it was 69 µM (active); in test [4], 78.7 µM (active); in test [5], 86.4 nM (active) and 51 µM (active); in [6] it was 82.3 µM (active); in [7], 89 µM (active). The AC50 in test [8] is 83.5 µM (active); in test [9], 51 µM (active); in [13] it was 86 µM (active). The compound was called inactive in [1], in [2], in test [3], in test [4], in [5] and in [6]. For the same compound, the result in test [7], in test [8], in test [9], in test [10], in test [11] and in test [12] was inactive. The compound was classed as inactive in test [13], in [14], in [15], in [16] and in [17].

In the case of `Cc1[nH]c(=O)n(C(C)(C)C)c(=O)c1Cl`, the call in [1], in test [2], in test [4], in [5], in test [6] and in [7] was inactive. The call in test [8], in [9], in test [19], in test [10], in test [11] and in test [12] was inactive. Further, the call in test [13], in test [14], in test [16] and in test [17] was inactive. For the same compound, the AC50 in test [3] and in test [15] was 50 µM (active) throughout.

With `CCC(C)(NC(=O)c1cc(Cl)c(C)c(Cl)c1)C(=O)CCl` (stereo unspecified), the call in test [1], in test [20], in test [9], in [10], in test [11] and in [15] was inactive. Moreover, the outcome in test [16] and in test [17] was inactive. Moreover, the AC50 in test [2] is 50.2 µM (active); in test [3], 32.4 µM (active); in [4], 50.2 µM (active); in [5], 90.1 µM (active); in test [6] it was 75.5 µM (active); in test [7], 50.2 µM (active). The AC50 is 50.2 µM (active) in test [8]; 59.2 µM (active) in test [19]; 90.8 µM (active) in [12]; 82.9 µM (active) in test [13]; 79.8 µM (active) in test [14].

Values taken from PubChem BioAssay (EPA / NIEHS).
